Screening results deposited in PubChem BioAssay by Sanford-Burnham Center for Chemical Genomics.
The list is not random: actives were taken first. Their share in the collection is about 4.1%.
NALP1 inh – NALP1 inflammasome inhibitors in reconstituted yeast, colorimetric, S. cerevisiae, triplicate retest. AID 2071, 2009. hit rate 0.61% among 280,000. inhibition, % at 10 µM. S. cerevisiae NALP1/ASC/caspase-1 growth, X-gal OD620, 72 h; in the data active = inhibition mostly above about 24%, no sharp cut-off; inactive = mostly below about 32%
NLRP3 yeast inh – NALP3 inflammasome inhibitors in reconstituted yeast, primary screen, luminescence, uHTS; inhibition, % at 10 µM; AID 2825, 2010; Yeast reconstituted NLRP3/ASC/caspase-1, beta-gal luminescence, 24 h; hit rate 0.39% among 330,000;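 active = inhibition of 50% or more; inactive = inhibition below 50%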
TIM10 inh – growth inhibitors of isogenic TIM10 control yeast, primary screen, counter-screen for tim10-1 yeast inhibitor project, luminescence, uHTS. hit rate 1.4% among 330,000. AID 463195, 2010. S. cerevisiae TIM10 strain growth, BacTiter-Glo luminescence, 24 h. inhibition, % at 10 µM;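 active = inhibition of 40% or more at the single tested concentration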;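 also: wild-type TIM10 isogenic control strain grown at permissive 25 °C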
tim23-1 inh – growth inhibitors of tim23-1 mutant yeast, primary screen, luminescence, uHTS; S. cerevisiae tim23-1 growth, BacTiter-Glo luminescence, 24 h; hit rate 1.3% among 330,000; inhibition, % at 20 µM;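 active = growth inhibition of the mutant yeast at or above 50%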;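 also: temperature-sensitive mutant grown at 25 °C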
tim10-1 inh – growth inhibitors of tim10-1 mutant yeast, primary screen, luminescence, uHTS. S. cerevisiae tim10-1 ts strain growth, BacTiter-Glo, 24 h. inhibition, % at 20 µM. hit rate 2.2% among 330,000;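 active = inhibition of at least 40%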;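 also: mutant grown at 25 °C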
NALP3 yeast conf – NALP3 inhibitors retested in yeast, confirmation, luminescence, single concentration; shares compounds with NLRP3 yeast inh; yeast expressing human NALP3; inhibition, % at 10 µM; hit rate 81% among 1,300; AID 435006, 2010; in the data active = inhibition above about 48%
Casp1 ASC ctr – CASP1-PYCARD signaling inhibition in yeast, confirmatory test, counterassay for NLRP3 inhibitor program, one-dose; shares compounds with NLRP3 yeast inh; inhibition, % at 10 µM; AID 488784, 2010; yeast expressing Caspase-1-ASC, luminescence counter screen; hit rate 66% among 1,000
NALP3 retest – NALP3 inhibitors in yeast, repeat test, confirmation, luminescence, single concentration, retest | shares compounds with NLRP3 yeast inh | inhibition, % at 10 µM | yeast expressing human NALP3, luminescence read-out | hit rate 53% among 1,000
Hits are given with their value; - = inactive; . = no result shown. Rule as the data show it, unless noted: active = inhibition above about 50%; inactive = the rest.

SMILES	NALP1 inh	NLRP3 yeast inh	TIM10 inh	tim23-1 inh	tim10-1 inh	NALP3 yeast conf	Casp1 ASC ctr	NALP3 retest
Cc1ccc(CNc2cnn(C34CC5CC(CC(C5)C3)C4)c(=O)c2Cl)cc1	-	52.8	-	-	-	48.9	-	-
CC(C)N(CCCNC(=O)c1nn(C)c2c1CS(=O)(=O)c1ccccc1-2)Cc1ccccc1	-	-	-	-	-	.	.	.
COc1cccc(OC)c1C(=O)Nc1nc2ccc([N+](=O)[O-])cc2s1	-	54.8	-	-	-	74.2	.	.
COc1c2c(nc3occc13)C(CC=C(C)C)(OC)C(O)CC2 (stereo not given)	-	-	-	-	-	.	.	.
CC(c1ccco1)N(C(=O)c1ccccc1F)c1ccccn1 (stereo not given)	-	-	-	-	-	.	.	.
Cc1cccc(C(=O)NC(=S)Nc2cccc3nc(C)ccc23)c1	-	-	-	-	-	.	.	.
COc1ccc2[nH]c3c(c2c1)CCN1C(=O)C(CC(=O)NC/C=C(\C)CCC=C(C)C)C[C@H](C(=O)N2CCOCC2)[C@@]31CCC1CCCC1 (stereo not given in full)	.	.	-	-	-	.	.	.
Cc1oc(-c2ccccc2F)nc1CS(=O)(=O)CC(=O)NCCN1CCCC1	29	-	-	-	-	.	.	.
Cn1c(/C=C/N(Cc2ccccc2)c2ccccc2)c([N+](=O)[O-])c(=O)n(C)c1=O	-	-	-	-	-	-	.	.
C[C@@H](N)C(=O)NC[C@H]1CC[C@H](C(=O)N[C@@H](Cc2ccccc2)C(=O)O)CC1	-	62	-	-	-	76	58	63
Cc1cc(C)n(-c2ncnc3sc4c(c23)CC(C)CC4)n1 (stereo not given)	-	-	-	-	-	.	.	.
COc1ccccc1NC(=O)c1ccccc1C(=O)Nc1ccccc1OC	-	-	-	-	-	.	.	.
Cc1ccccc1OCCn1c(=S)[nH]c2ccccc21	-	53	-	-	-	79	67	-
CCN(CC)S(=O)(=O)c1ccc(/C=C/C(=O)Nc2ccc(N3CCOCC3)cc2)cc1	-	-	-	-	-	.	.	.
CC(C)Cc1nc(SCC(=O)NCC2CCCO2)c2c(=O)n(C)c(=O)n(C)c2n1 (stereo not given)	-	-	-	-	-	.	.	.
CN(C)C(=S)c1ccccc1	-	-	-	-	-	.	.	.
O=C(/C=C/c1ccco1)NC(=S)Nc1cc(C(F)(F)F)ccc1N1CCOCC1	-	-	-	-	-	.	.	.
CC(=O)Oc1ccc(Oc2ccc(-c3noc(C)n3)cc2)cc1	-	56.4	-	-	-	72.2	70.1	56.2
CCCOc1cc(C)c(S(=O)(=O)N2CCOCC2)cc1C	-	57.4	-	-	-	52.2	.	.
CC(C)CC(NC(=O)C1CCC(=O)N1)C(=O)NC(CC(C)C)C(=O)N1CCCC1C(N)=O (stereo not given)	-	-	-	-	-	.	.	.
CCC(=O)Nc1ccc(C(=O)c2ccccc2)cc1	-	-	-	-	-	.	.	.
C[C@]12C=C[C@H](O)CC1=CCC1C2CC[C@@]2(C)C1CCC21OCCO1 (stereo not given in full)	.	56.6	-	-	-	70.9	.	.
COc1ccc(CCn2c(C3CCCCC3)nc3c(c(=O)c4ccccc4n3C)c2=O)cc1OC	-	64.1	-	-	-	84.5	-	-
CCc1noc(C)c1C(=O)Nc1nc2ccc(F)cc2s1	.	68.4	-	-	-	78.3	75.0	65.5
C/C(CCc1ccccc1)=N\NC(=S)NCCc1ccccc1	-	-	-	-	-	.	.	.
SMILES	NALP1 inh	NLRP3 yeast inh	TIM10 inh	tim23-1 inh	tim10-1 inh	NALP3 yeast conf	Casp1 ASC ctr	NALP3 retest
O=C(/C=C1\NCC2c3ccccc3CCN2C1=O)c1ccccc1 (stereo not given)	-	-	-	-	-	.	.	.
CCc1ccc2nc(N3CCN(C(=O)C(C)(C)C)CC3)sc2c1	-	-	-	-	-	.	.	.
CCN(CC)c1ccc(NC(=O)CSC(=O)c2ccccc2)cc1	.	56	-	-	-	54	57	-
CCOc1ccc(C(=O)c2cc([N+](=O)[O-])ccc2Cl)cc1	-	67.1	-	-	-	67.2	72.3	69.2
CCc1noc(C)c1C(=O)Nc1nc2c(C)cc(C)cc2s1	.	72.1	-	-	-	76.7	75.1	61.1
O=C(Nc1ccccc1)c1cc([N+](=O)[O-])ccc1N1CCCCC1	.	-	-	-	-	.	.	.
CCCOc1ccc(-c2cn3ccccc3n2)cc1	-	72	-	-	-	56	88	76
O=C(CCCN1C(=O)c2cccc3cccc(c23)C1=O)N1CCN(c2ccc(F)cc2)CC1	-	-	-	-	-	.	.	.
Cc1ccc(C(=O)c2coc3ccc(O)cc23)cc1	-	65	-	-	-	66	-	-
C/C(=N\Nc1ncc(Br)cn1)c1cccc([N+](=O)[O-])c1	-	51	-	-	-	61	64	-
O=C1CS/C(=C/C(=O)c2ccccc2)N1	-	-	-	-	-	.	.	.
Cc1ccc(N(CC(=O)NCc2ccco2)C(=O)CNS(=O)(=O)c2ccccc2)c(C)c1	-	-	-	-	-	.	.	.
CC1(C(=O)OCc2cc(=O)n3cc(Br)ccc3n2)CC1(Cl)Cl (stereo not given)	-	64	-	-	-	72	78	64
Nc1c(N(Cc2ccco2)C(=O)c2cccc(Cl)c2)c(=O)[nH]c(=O)n1Cc1ccccc1	.	-	-	-	-	.	.	.
Clc1nnc(N/N=C/c2ccccc2)c2ccccc12	-	60.1	-	-	-	71.3	-	-
CN1CCN(CC(=O)N(Cc2c(C#N)c3ccccc3n2C)c2ccccc2)CC1	30	-	-	-	-	.	.	.
CN1CCCN(Cc2nc(-c3ccc(Cl)cc3)no2)CC1	-	-	-	-	-	.	.	.
Cc1ccc(NC(=O)C2CCN(S(=O)(=O)c3cccnc3)CC2)cc1C	-	-	-	-	-	.	.	.
COc1ccc(CNC(=O)Nc2cccc(Cl)c2)cc1	-	-	-	-	-	.	.	.
COc1cccc(-c2nnc3sc(-c4ccccc4)nn23)c1	-	-	-	-	-	.	.	.
Cc1ccc(Cl)cc1NC(=O)c1cnn2c1NC(c1ccco1)CC2C(F)(F)F (stereo not given)	-	58	-	-	-	66	72	57
COc1cccc(-c2sc3ccccc3c2-c2ccc(OCCN3CCCC3)cc2)c1	.	-	-	-	-	.	.	.
CCN(CC)CCOC(=O)c1ccc(NC(=S)NC(=O)/C=C/c2ccco2)cc1	.	-	-	-	-	.	.	.
Fc1cccc(Nc2ncnc3c2cnn3-c2ccccc2)c1	-	63	-	-	-	77	.	.
O=[N+]([O-])c1cccnc1S(=O)(=O)c1ccccc1	-	57.7	-	-	-	63.1	50.3	-
O=C(O)[C@H](Cc1ccccc1)NC(=O)N1CCN(c2ccc(F)cc2)CC1	.	-	-	-	-	.	.	.
CN1CCN(c2ccc(NC(=O)c3cccc(OCc4ccccc4)c3)cc2)CC1	31	50	-	-	-	55	-	-
